High-throughput results from PubChem BioAssay.
In the library only some 19% were active in any assay of this set; here they are far more common.
HT1080NT lethal = kills 2HG-producing HT-1080-NT fibrosarcoma cells | HT-1080-NT fibrosarcoma viability, CellTiter-Glo ATP luminescence, 48 h | Potency, µM (series often up to 46.1 µM), hits mostly cytotoxic | 360,000 tested, 1.6% active | AID 686970;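 also: NT is the 2HG producing partner of a matched IDH1 knockdown line; nearly all actives have a fitted effect of over 55% in size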
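Compounds were tested in concentration-response format on HT-1080-NT cells for 48 hours at 37 degrees C. Cell viability came from CellTiter-Glo luminescence; curves were classified by r2, response magnitude and activity.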
TDP1 cell CPT = DT40-hTDP1 cell growth loss with CPT | chicken DT40 Tdp1-/-;hTDP1 cells + 20 nM CPT, ATP luminescence, 48 h | Potency, µM (highest dose often 46.2 µM), usual class: inhibitors | AID 686979 | 420,000 tested, 12% active; also: nearly all actives have a fitted effect of over 55% in size
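Chicken DT40 Tdp1-/- cells complemented with human TDP1, 400 cells/well, exposed to compounds plus 20 nM camptothecin for at least 48 h at 37 C; viability read as ATP content by CellTiter-Glo luminescence.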
TDP1 cell noCPT = qHTS for Inhibitors of human tyrosyl-DNA phosphodiesterase 1 (TDP1): qHTS in cells in absence of CPT. DT40 Tdp1-/- hTDP1 cells, no CPT, ATP luminescence, 48 h. Potency, µM (doses to about 46.2 µM), hits mostly inhibitors. 420,000 tested, 15% active. AID 686978, 2013; also: nearly all actives have a fitted effect of over 55% in size
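Chicken DT40 Tdp1-/- cells complemented with human TDP1, screened without camptothecin (DMSO vehicle only), 400 cells/well. Compounds pin-transferred, cells incubated at 37 °C for at least 48 hr. Growth read as ATP-dependent luminescence (CellTiter-Glo, 30 min at RT).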
ELG1 DNA repair = inhibitors of ELG1-dependent DNA repair in HEK293T cells. Potency, µM (doses to about 46.1 µM), usual class: inhibitors. HEK293T ELG1-luciferase reporter, luminescence, 16 h; DNA damage induced by 5-fluorouridine. 330,000 tested, 2.3% active; also: nearly all actives have a fitted effect of over 55% in size
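5-Fluorouridine DNA damage + compound/DMSO, 2,000 cells/well, 16 h, 37 °C/5% CO2. ONE-Glo, 30 min RT, luminescence. Readout = decrease in reporter signal.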
IL1B secr inh = inflammasome signaling inhibition, IL-1 beta readout; 360,000 tested, 4.7% active; activity change, % at 57.5 µM; AID 743279; THP-1 LPS/ATP IL-1B secretion, AlphaLISA, 16 h; hits give low values; in the data active = activity change below about -50%; inconclusive = mostly about -30% to -49%
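THP-1 cells pretreated 1 hr with compounds (up to 57.5 uM final), then stimulated with LPS (250 ng/mL final) plus ATP (1.25 mM final); secreted IL-1B measured by AlphaLISA after 16 hr, decreased signal indicating inhibition.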
HT1080 IDH1KD tx = kills HT-1080 cells with IDH1 knockdown. HT-1080 IDH1 knockdown viability, ATP luminescence, 48 h. Potency, µM (series often up to 46.1 µM), most hits filed as cytotoxic. 360,000 tested, 2% active
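Viability of IDH1-knockdown HT-1080 fibrosarcoma cells was assessed by CellTiter-Glo after 48 h at 37 °C with titrated compound; concentration-effect curves were classified by fit quality and response size.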
Numbers stand for hits; 0 = inactive; ? = inconclusive; - = no result shown; [ ] = another dose, or the depositor's remark. Unless noted, calls follow the shape of the dose curve; as a rule, active = well fitted curve in the direction sought with a large enough effect; inconclusive = small, poorly fitted or top-dose-only effect, or another doubt; inactive = no such curve, though single readings can be large; an effect the other way counts as inactive or inconclusive.

SMILES | HT1080NT lethal | TDP1 cell CPT | TDP1 cell noCPT | ELG1 DNA repair | IL1B secr inh | HT1080 IDH1KD tx
CC(C)=CCC/C(C)=C/CNC(=O)CC1C[C@H](C(=O)N2CCOCC2)[C@@]2(C)c3[nH]c4ccccc4c3CCN2C1=O (stereo not given in full) | 0 | 13µM | 12µM | ? | ? | 0
CCOC(=O)N1CCN(C(=O)c2ccc(Cn3c(=S)[nH]c4ccc(Br)cc4c3=O)cc2)CC1 | 0 | 5.2µM | 1µM | 7.3µM | -63 | 0
C[C@@H](NC(=O)[C@@H]1CCCN1C(=O)[C@@H]1CCCN1C(=O)c1cccc2ccccc12)c1ccccc1 | 0 | ? | ? | - | 0 | 0
Cc1ccc(NC(=O)CNC(c2ccccc2)c2ccccc2)c(F)c1 | 0 | ? | ? | 0 | 0 | 0
CCC(C(N)=O)N1C(=O)C2C3CCC(C3)C2C1=O (stereo not given) | 0 | 0 | 0 | - | 0 | 0
COc1cccc(N2CC(NC(=O)c3ccc4c(c3)OCO4)CC2=O)c1 (stereo not given) | - | 0 | 0 | - | - | -
CN1CCN(c2nc(-c3ccccc3)nc(-c3ccccc3)c2C#N)CC1 | 0 | ? | ? | ? | -96 | 0
Cn1c(=O)[nH]c(=O)c2c1nc([N+](=O)[O-])n2Cc1ccccc1 | 2.6µM | 0.65µM | 1µM | 15µM | - | 3.3µM
CCCNC(=O)c1cc(C2CCCCN2C(=O)c2cc(C(C)(C)C)nn2C)on1 (stereo not given) | 0 | 20.6µM | 18.4µM | - | 0 | 0
CC(C)n1cc(/C=C2/NC(=O)N(c3cccc(Cl)c3)C2=O)c2ccccc21 | 0 | 26µM | ? | ? | 0 | ?
CC(C)=CC/C=C1\CCC(C(=O)O)C(C(=O)O)C1 (stereo not given) | 0 | ? | 0.029µM | 0 | 0 | 0
COc1cccc(S(=O)(=O)NCc2ccc(C(=O)N3CCN(c4ccccc4)CC3)cc2)c1 | 0 | 16µM | 16µM | 0 | 0 | 0
Cn1ncc(Br)c1NC(=O)Nc1ccc(Cl)cc1 | 0 | 0 | ? | 0 | 0 | 0
Cc1ccc(Cl)cc1NC(=O)C[n+]1ccc(Cc2ccc([N+](=O)[O-])cc2)cc1 | ? | 5.8µM | 5.2µM | ? | -82 | 0
CCCCCNc1ncnc2c(C)[nH]nc12 | 0 | 15µM | 23µM | - | 0 | 0
Cc1ccc(-c2csc(NC(=O)C3CC(=O)N(Cc4ccco4)C3)n2)cc1 (stereo not given) | 0 | ? | ? | 0 | -65 | 0
CCCCCC(=O)N1C[C@@H](n2cc(C3CC3)nn2)[C@H](O)C[C@@H]1c1ccc(C)cc1 | 0 | ? | 13µM | - | 0 | 0
O=C1C=CC(O)C2(CO)OC12 (stereo not given) | ? | 16.4µM | 5.8µM | - | -89.7 | ?
C=C1CCC2C(C)(C)[C@H](O)CC[C@@]2(C)[C@@H]1COc1cc(=O)oc2ccccc12 (stereo not given in full) | ? | ? | ? | ? | 0 | ?
O=C(NC1CCCC1)C(c1cccnc1)N(Cc1ccccc1)C(=O)c1csnn1 (stereo not given) | 0 | 0 | 0 | 0 | 0 | 0
CN1C(=O)C(C)(C)c2cc(S(=O)(=O)N3CCC(C(=O)NCc4ccccc4Cl)CC3)ccc21 | 0 | 0 | 0 | 0 | 0 | 0
CCC(CC)c1nnc(NC(=O)c2cc([N+](=O)[O-])ccc2N2CCOCC2)s1 | 0[9.24 µM] | ? | 18µM | 0 | 0 | 0
O=C(O)c1ccc(N/N=C/c2ccc(-c3ccc(Cl)cc3Cl)o2)cc1 | ? | 16µM | ? | ? | 0 | ?
CC(OC(=O)c1ccc(OCC2CCCO2)cc1)C(=O)N(C)Cc1ccccc1 (stereo not given) | 0 | ? | ? | 0 | 0 | 0
Cn1c(=O)c2c([nH]c(=O)n2C)n(Cc2ccccc2)c1=O | 0 | 0 | 0 | - | 0 | 0
SMILES | HT1080NT lethal | TDP1 cell CPT | TDP1 cell noCPT | ELG1 DNA repair | IL1B secr inh | HT1080 IDH1KD tx
Cc1ccccc1C(C)NS(=O)(=O)c1ccc2c(c1)OCCO2 (stereo not given) | 0 | ? | ? | 0 | 0 | 0
CCN1CCN(C(=O)CS(=O)(=O)Cc2nc(-c3cccc(OC)c3)oc2C)CC1 | 0 | 0 | 0 | 0 | 0 | 0
CC(=O)c1c(C)oc2ccc(N(C(=O)Oc3ccccc3)S(=O)(=O)c3ccccc3)cc12 | - | ? | 10µM | - | - | -
CCOc1ccc(NC(=O)CCc2nnc3n(C)c(=O)c4sccc4n23)cc1 | - | 0 | 0 | - | - | -
Cc1csc2nc(O)c(C(=O)NCC3CCCO3)c(=O)n12 (stereo not given) | 0 | 0 | 0 | 0 | 0 | 0
CCCCC[C@H](O)/C=C/[C@H]1CCC(=O)[C@@H]1CCCCCCC(=O)N1CCCCC1CO (stereo not given in full) | 16µM | 23µM | 15µM | ? | 0 | 13µM
CCOc1ccccc1CNC(=O)c1sc2ncccc2c1-n1cccc1 | - | 14.6µM | 16.4µM | - | - | -
Cc1c(CCC(=O)N2CCC(C(=O)O)(c3ccccc3)CC2)c(=O)oc2cc3oc4c(c3cc12)CCCC4 | 0 | 0 | 0 | 0 | 0 | 0
CSc1ccc(CCNC(=O)c2ccc(CS(=O)Cc3ccc(Cl)cc3)o2)cc1 (stereo not given) | 0 | ? | 21µM | 0 | ? | 0
CC1CCN(C(=O)c2cc3c(=O)n(C)c4cc(Cl)ccc4c3s2)CC1 | - | 0 | 0 | - | - | -
CSc1ccc(C2c3[nH]c4ccccc4c3CCN2C(=O)CCc2ccccc2)cc1 (stereo not given) | - | 0 | 0 | - | - | -
Cc1ccc(OCCN2CCCC2)cc1 | 0 | 0 | 0 | 0 | 0 | 0
O=C(Nc1cc(S(=O)(=O)Nc2ccccc2Cl)ccc1O)c1cc2c(s1)CCCC2 | 0 | 0 | 0 | 0 | 0 | 0
C=CCNC(=S)N1CCN(c2ccccc2Cl)CC1 | 0 | ? | ? | 0 | 0 | 0
CCOC(=O)c1c(-c2ccccc2)oc2ccc(OCC(O)CNCCN(C)C)cc12 (stereo not given) | 18µM | 16µM | ? | ? | -103 | 13µM
CCN(CC)C(=O)CSc1nc2c(sc(=S)n2-c2ccccc2)c(=O)n1-c1ccc(OC)cc1OC | 0 | ? | ? | 0 | 0 | 0
COc1ccccc1Cc1c(-c2ccc(C#N)cc2)nc2ccc(Br)cn12 | 0 | 21µM | 16µM | - | 0 | 0
CCCCCC(=O)Nc1cc(S(=O)(=O)N2CCCCC2)ccc1N1CCCCC1 | 0 | ? | 15µM | - | 0 | 0
CSCC[C@H](NC(=O)N1C[C@H]2C[C@@H](C1)c1cccc(=O)n1C2)C(=O)Nc1ccc(NC(C)=O)cc1 | 0 | 0 | 0 | 0 | 0 | 0
Cc1cc(-c2ccc(C)c(S(=O)(=O)N(C(C)C)C3CCCCC3)c2)on1 | - | 20.6µM | ? | - | - | -
COc1ccc(Nc2nc(NCc3ccco3)nc(N/N=C/c3ccccc3F)n2)cc1 | 0 | 18µM | 16µM | ? | ? | 0
CCOC(=O)c1c(C)oc2nc(C)nc(N3CCN(c4ccc(C(C)=O)cc4)CC3)c12 | - | 5.8µM | 2.9µM | - | - | -
CCCc1nnc(NC(=O)Cc2coc3ccc(C)cc23)s1 | - | 0 | 0 | - | - | -
CC1=C(C(=O)N2CCOCC2)CC(CC(=O)NC2CCCCC2)C(=O)N1Cc1ccc(C(C)(C)C)cc1 (stereo not given) | 0 | ? | 21µM | - | 0 | 0
COc1cc(NC(=O)c2cc(-c3cccs3)on2)cc(OC)c1OC | 0 | 21µM | 16µM | ? | 0 | 0
CNC(=O)C1CCN(C(=O)N2CC(C)Oc3ccc(Cl)cc32)CC1 (stereo not given) | - | 0 | 0 | - | - | -
O=C(COC(=O)c1ccc(OC(F)(F)F)cc1)Nc1ncccn1 | 0 | 20.6µM | 0 | 0 | 0 | 0
O=C1c2ccccc2C(c2nnnn2-c2ccc3c(c2)OCCO3)N1CCc1ccc(O)cc1 (stereo not given) | 0 | ? | ? | - | 0 | 0
